Results filed as inconclusive are left out. The source made the active and inactive calls. Unless noted, calls follow the shape of the dose curve; as a rule, active = well fitted curve in the direction sought with a large enough effect; inconclusive = small, poorly fitted or top-dose-only effect, or another doubt; inactive = no such curve, though single readings can be large; an effect the other way counts as inactive or inconclusive.
Assays:
[1] = Cellular Toxicity (caspase-3) Mesangial (AID 660);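 also: combined caspase 3 and 7 activity read by Caspase-Glo luminescence; cells exposed to compound for 16 h before the caspase read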
Outline: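 Seed cells derived from normal human renal glomeruli, incubate 5 h, add compounds across concentrations and incubate 16 h at 37 °C. Caspase 3/7 activation is then quantified by luciferase light, with AC50 derived by Hill modeling.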

[2] = Cellular Toxicity (caspase-3) SK-N-SH (AID 661);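 also: 0% = DMSO basal and 100% = 10 µM staurosporine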
Outline: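 Cells were seeded and incubated 5 hr at 37 °C, dosed with compound over a concentration range for 16 hr, then given Caspase-Glo 3/7 reagent for 1 hr at room temperature before luminescence reading.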

[3] = Cellular Toxicity (caspase-3) H-4-II-E (AID 663);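 also: 0% = DMSO basal and 100% = 100 µM tamoxifen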
Outline: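 H-4-II-E rat hepatoma, 1500 cells/well, 5 hr settle at 37 °C; compound 16 hr, 37 °C, complete medium; Caspase-Glo 3/7, 20 min RT; luminescence. DMSO = 0%, 100 uM tamoxifen = 100%; Hill-equation AC50.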

[4] = Cellular Toxicity (caspase-3) Hek293 (AID 664);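 also: cells exposed to compound for 16 h at 37 °C before readout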
Outline: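 qHTS, HEK293 (human embryonic kidney), 16 h cpd exposure in complete medium. Caspase-3/7 activation = luminescence increase; normalized to DMSO/100 uM tamoxifen; Hill-fit AC50.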

[5] = Cellular Toxicity (caspase-3) N2a (AID 665);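 also: compound exposure lasted 16 h at 37 °C before readout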
Outline: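 Caspase-3/7 activation, measured as increased luminescence from aminoluciferin release, is quantified in mouse N2a cells exposed to compounds for 16 h. Values are normalized to DMSO and 10 uM staurosporine, with AC50 derived by Hill modelling.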

[6] = Cellular Toxicity (caspase-3) NIH 3T3 (AID 666);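 also: caspase signal read after 16 h compound exposure; 0% = DMSO basal and 100% = 100 µM tamoxifen stimulation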
Outline: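 Cells were plated at 1000 per well and incubated 5 hr at 37°C, then compound was added for 16 hr. Caspase-Glo 3/7 reagent followed for 20 min at room temperature before luminescence was read.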

[7] = Cellular Toxicity (caspase-3) Renal Proximal Tubule (AID 667);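 also: cells exposed to compound for 16 hours at 37 °C before detection; 0% = DMSO basal and 100% = 10 µM staurosporine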
Outline: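 Caspase 3/7 activation measured by luminescent aminoluciferin release in primary rat proximal tubule cells after 16 hr compound exposure at 37 °C. AC50 from Hill-fitted concentration-response, scaled between DMSO and 10 uM staurosporine.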

[8] = Cell Viability - LYMP2-001 (AID 921);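 also: series mostly up to about 92 µM; 0% = DMSO only and full inhibition = tetraoctylammonium bromide control wells; nearly all actives have a fitted effect of over 70% in size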
Outline: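 Cellular ATP loss read by luciferase luminescence after 24 h compound exposure at 37 C in complete medium. LYMP2-001 lymphoblastoid cells, 2500/well; qHTS concentration-response data fitted with Hill equation for AC50.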

[9] = MultiTox-Fluor Cytotoxicity Assay - LYMP1-001 - Dead Cells (AID 946);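 also: 0% = DMSO and 100% = tetraoctylammonium bromide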
Outline: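 In this qHTS, 15 uM tetraoctylammonium bromide defined 100% and DMSO defined basal activity. Lymphoblastoid cells (LYMP1-001, 2500 per well) received compound for 16 hr at 37 C before a fluorogenic dead-cell substrate readout at 485/520 nm.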

[10] = MultiTox-Fluor Cytotoxicity Assay - LYMP1-001 - Live Cells (AID 947);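 also: 0% = DMSO only and full inhibition = tetraoctylammonium bromide control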
[11] = Cell Viability - LYMP1-002 - Assay at 16 hr (AID 948);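 also: 0% = DMSO alone and full effect = 92 µM tetraoctylammonium bromide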
Outline: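 ATP luminescence (CellTiter-Glo) was measured after 16 hr compound exposure at 37 C of 2500 lymphoblastoid LYMP1-002 cells per well. Concentration-response curves were fitted with the Hill equation to give AC50.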

[12] = MultiTox-Fluor Cytotoxicity Assay - LYMP1-002 - Live Cells (AID 955); also: % is scaled to controls: 0 for no effect and ±100 for the full control effect
Outline: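 Cells were seeded at 2500 per well and incubated 5 hr. Compounds were then added for 16 hr at 37 C, followed by MultiTox-Fluor reagent for 60 min at room temperature and fluorescence reading of viable-cell protease signal.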

[13] = MultiTox-Fluor Cytotoxicity Assay - LYMP1-003 - Dead Cells (AID 961);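 also: 0% = DMSO and 100% = tetraoctylammonium bromide; nearly all actives have a fitted effect of over 70% in size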
Outline: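 Acute toxicity is scored as increased dead-cell protease activity in human lymphoblastoid LYMP1-003 cells after 16 h compound exposure in complete culture medium. Activity is normalized to DMSO basal and 15 uM tetraoctylammonium bromide as full response.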

[14] = MultiTox-Fluor Cytotoxicity Assay - LYMP1-003 - Live Cells (AID 962);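 also: cells exposed to compound for 16 hours at 37 °C; 0% = DMSO only and full loss = 92 µM tetraoctylammonium bromide; cytotoxic hits lower the live-cell protease signal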
Outline: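 Acute cytotoxicity is scored as a drop in live-cell protease activity in human lymphoblastoid LYMP1-003 cells after 16 hr compound exposure at 37 C. AC50 values come from Hill-equation modelling of concentration-response data.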

[15] = Cell Viability - LYMP1-003 - Assay at 24 hr (AID 963);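 also: plate controls were DMSO only for no effect and tetraoctylammonium bromide positive control for full effect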
Outline: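 Cytotoxicity is scored as a concentration-dependent fall in ATP-linked luciferase signal in human lymphoblastoid LYMP1-003 cells treated 24 hr at 37 C in complete culture medium.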

[16] = qHTS assay for small molecule agonists of the antioxidant response element (ARE) signaling pathway measured by Nrf2-dependant transcriptional activity (AID 720636; active = well fitted curve in the direction sought with a large enough effect in the repeat runs; an effect the other way counts as inactive or inconclusive;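 also: HepG2 cells with an ARE-driven luciferase reporter; % of control where 0% means no effect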)
Outline: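 Cells: ARE-luc HepG2 with Nrf2-responsive luciferase. Medium contained 1% dialyzed FBS. Compound exposure lasted 16 hr at 37 C and 5% CO2, followed by ONE-Glo luciferase detection.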

[17] = qHTS assay for small molecule antagonists of the retinoid-related orphan receptor gamma (ROR-gamma) signaling pathway - cell viability counter screen (AID 720652; active = well fitted curve in the direction sought with a large enough effect in the repeat runs; an effect the other way counts as inactive or inconclusive;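 also: CHO reporter cells with doxycycline-induced ROR-gamma expression; series mostly up to about 92 µM; compound exposure lasted 16 hr before ATP read; % is scaled to controls: 0 for no effect and ±100 for the full control effect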)
Outline: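 Steps: seed CHO cells bearing TET-inducible ROR and ROR response element-luciferase; rest 5 hr at 37 C; add compound, then doxycycline; incubate 16 hr; add CellTiter-Glo and read luminescence as ATP-based viability.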

[18] = qHTS assay for small molecule agonists of the antioxidant response element (ARE) signaling pathway measured by Nrf2-dependant transcriptional activity - cell viability counter screen (AID 720653; active = well fitted curve in the direction sought with a large enough effect in the repeat runs; an effect the other way counts as inactive or inconclusive; also: % is scaled to controls: 0 for no effect and ±100 for the full control effect); details: ARE-bla HepG2 viability, CellTiter-Glo ATP luminescence, 16 h; active compounds read low
Outline: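 ARE-bla HepG2 cells treated with compounds for 16 h at 37C; this counter screen measures viability as intracellular ATP by CellTiter-Glo luminescence after 30 min at room temperature.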

[19] = qHTS assay for cell viability of HEK293 cells (AID 743288); details: ATP luminescence (CellTiter-Glo), 18 h, active compounds read low; also: % is scaled to controls: 0 for no effect and ±100 for the full control effect; nearly all actives have a fitted effect of over 50% in size
Outline: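 Readout is luciferase-coupled ATP content (CellTiter-Glo luminescence, 30 min room temperature) as a measure of metabolically competent cells. Parental HEK293 cells were plated 5 h or more before compound addition, then treated 18 h at 37 C.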

[20] = qHTS assay for cell viability of the p53RE-bla HCT-116 cell line (AID 743292); also: % is scaled to controls: 0 for no effect and ±100 for the full control effect; nearly all actives have a fitted effect of over 55% in size
Outline: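 HCT-116 p53RE-bla cells seeded 4,000/well; 5 h at 37 C; compound (DMSO) added; 16 h at 37 C; CellTiter-Glo added, 30 min RT; luminescence read.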

Measured: max response

CN(C)CCOC(c1ccccc1)c1ccccc1 (tested in a mixture with another compound)
inactive: [1] | [2] | [3] | [4] | [5] | [6] | [7] | [8] | [9] | [10] | [11] | [12] | [13] | [14] | [15] | [16] | [17] | [18] -6.81% | [19] 3.64% | [20]
